High-throughput results as filed in PubChem BioAssay.
Shown are actives, neighbours in structure and some others; about 2.4% of the full set was active somewhere.
SENP8 block-1: inhibitors of human SENP8 protease | purified SENP8, Z-RLRGG-aminoluciferin cleavage, luminescence | AID 2540 | Q96LD8 | inhibition, % at 10 µM | actives 1.2% (n = 330,000); in the data active = inhibition above about 50%
Target sequence (Q96LD8 whole entry, looked up): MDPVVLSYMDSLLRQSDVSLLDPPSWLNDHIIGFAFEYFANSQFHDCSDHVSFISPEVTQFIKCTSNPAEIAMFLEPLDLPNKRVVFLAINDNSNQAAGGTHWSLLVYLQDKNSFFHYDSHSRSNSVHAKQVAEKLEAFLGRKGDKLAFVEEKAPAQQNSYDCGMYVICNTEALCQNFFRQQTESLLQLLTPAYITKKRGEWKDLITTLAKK
SENP6 inh: inhibitors of human SENP6 protease; Q9GZR1; Recombinant SENP6 catalytic domain, aminoluciferin luminescence; inhibition, % at 10 µM; actives 1.8% (n = 330,000);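 active = inhibition above about 50% at the single tested dose, limit read from the data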;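 note: plate controls were DMSO wells with enzyme for no effect and DMSO wells lacking enzyme for full effect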
Platelet DG rel: platelet dense granule release activity; human platelet-rich plasma, SFLLRN dense granule ATP release, luminescence; inhibition, %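 (compounds screened at 7.5 µM in platelet-rich plasma)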; actives 0.22% (n = 300,000); AID 1663;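 active = mean replicate score, as percent of positive control, at or above 50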
SENP8 block-2: blocks human SENP8 cleavage of Nedd8 substrate. recombinant SENP8, Nedd8 substrate fluorescence. actives 0.64% (n = 360,000). Q96LD8. AID 602440. inhibition, % at 20 µM; in the data active = inhibition mostly above about 40%, no sharp cut-off; inactive = mostly below about 27%
SENP7 inh: SENP7 protease inhibition; recombinant SENP7, Z-RLRGG-aminoluciferin luminescence, 40 min; inhibition, % at 5 µM; actives 1.5% (n = 330,000); AID 434973;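 active = inhibition above about 50% at the single test dose, limit read from the data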;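 note: plate controls were DMSO with enzyme for no effect and no enzyme buffer wells for full effect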
Target sequence (Q9BQF6 706-1050 limits assumed): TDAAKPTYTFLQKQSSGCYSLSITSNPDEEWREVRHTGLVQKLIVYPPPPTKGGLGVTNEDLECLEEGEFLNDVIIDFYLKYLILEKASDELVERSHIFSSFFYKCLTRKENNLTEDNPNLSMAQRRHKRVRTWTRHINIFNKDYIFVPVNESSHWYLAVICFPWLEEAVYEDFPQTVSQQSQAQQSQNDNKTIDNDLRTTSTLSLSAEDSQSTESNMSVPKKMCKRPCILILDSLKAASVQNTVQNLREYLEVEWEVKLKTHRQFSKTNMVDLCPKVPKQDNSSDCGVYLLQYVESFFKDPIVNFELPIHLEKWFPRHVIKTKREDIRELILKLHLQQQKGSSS
SENP8 conf: human SENP8 inhibition, confirmed. shares compounds with SENP7 inh. inhibition, % at 12.5 µM. AID 488912. actives 40% (n = 6,200). Recombinant SENP8, Z-RLRGG-aminoluciferin luminescence, 60 min;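 active = mean inhibition across replicates above about 50%, limit read from the data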
SENP6 conf: human SENP6 inhibition, confirmed; actives 58% (n = 6,200); inhibition, % at 12.5 µM; shares compounds with SENP7 inh; AID 488915; recombinant SENP6, Z-RLRGG-aminoluciferin luminescence
SENP7 conf: human SENP7 inhibition, confirmed; shares compounds with SENP7 inh; recombinant SENP7, Z-RLRGG-aminoluciferin luminescence, 40 min; inhibition, % at 12.5 µM; actives 69% (n = 6,200)
Casp3 select: inhibits human caspase-3 in SENP selectivity test; purified caspase-3, Z-DEVD-aminoluciferin luminescence, 60 min; inhibition, % at 12.5 µM; shares compounds with SENP7 inh; actives 60% (n = 6,200);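 active = mean inhibition above about 50%, limit read from the data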;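 note: plate controls were enzyme with DMSO for no effect and wells without caspase-3 for full effect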
Luc interf: luminescence interference (SENP counter-screen) | shares compounds with SENP7 inh | Pre-incubated SENP8/Z-RLRGG-aminoluciferin, luciferase luminescence interference | inhibition, % at 12.5 µM | actives 39% (n = 6,200);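 active = mean inhibition above about 50% when retested at one dose, limit read from the data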;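 note: plate controls were DMSO wells with completed reaction for no effect and substrate without enzyme for full effect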
Starred values were filed as active, the others as inactive.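 Rule for the calls, unless noted: active = mean inhibition above about 50% in the one-dose retest (limit read from the data); inactive = the rest.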

`COc1ccccc1/C=C1/C(=O)N(c2ccccc2)N=C1C` gave SENP8 block-1 -3, SENP6 inh 14, Platelet DG rel 2, SENP8 block-2 31, SENP7 inh 60*, SENP8 conf -5, SENP6 conf 2, SENP7 conf -10, Casp3 select 1 and Luc interf 2.
For COc1cc(NC(=O)CCS(=O)(=O)c2ccc3nc(C)sc3c2)cc(OC)c1OC the results were SENP8 block-1 1, SENP6 inh -3, Platelet DG rel -3, SENP8 block-2 21 and SENP7 inh -15.
Screening Nc1cc(-c2nn[nH]n2)ccc1F returned SENP8 block-1 -2, SENP6 inh -7, Platelet DG rel -3, SENP8 block-2 -2 and SENP7 inh 3.
CN(C)c1ccc(N/C=C/C(=O)c2ccccc2)cc1 was read as SENP8 block-1 95*, SENP6 inh 96*, Platelet DG rel 88*, SENP8 block-2 28, SENP7 inh 102*, SENP8 conf 70*, SENP6 conf 94*, SENP7 conf 100*, Casp3 select 97* and Luc interf 28.
For C/C(=N\NC(=O)c1ccoc1C)c1ccccc1 the results were SENP8 block-1 51*, SENP6 inh 73*, Platelet DG rel 34, SENP8 block-2 20, SENP7 inh 69*, SENP8 conf 11, SENP6 conf 60*, SENP7 conf 87*, Casp3 select 84* and Luc interf 50.
Screening Cn1ccnc1SCC(=O)c1c[nH]c2ccccc12 returned SENP8 block-1 33, SENP6 inh 58*, Platelet DG rel 2, SENP8 block-2 -9, SENP7 inh 50, SENP8 conf 48, SENP6 conf 42, SENP7 conf 78*, Casp3 select 78* and Luc interf 54*.
Screening COc1ccccc1-c1noc(-c2ccncc2)n1 returned SENP8 block-1 23, SENP6 inh 53*, Platelet DG rel 20, SENP8 block-2 18, SENP7 inh 51*, SENP8 conf 42, SENP6 conf 41, SENP7 conf 77*, Casp3 select 76* and Luc interf 52*.
For Cc1nc(/C(N)=N/OC(=O)c2ccccc2Cl)c(C(F)(F)F)o1 the results were SENP8 block-1 80*, SENP6 inh 83*, Platelet DG rel 0, SENP8 block-2 -2, SENP7 inh 88*, SENP8 conf 88*, SENP6 conf 88*, SENP7 conf 98*, Casp3 select 95* and Luc interf 88*.
`Cc1cc(NS(=O)(=O)c2ccc(NC(=O)/C=C/c3cccc(Cl)c3)cc2)no1` gave SENP8 block-1 9, SENP6 inh 0, Platelet DG rel 8, SENP8 block-2 -2 and SENP7 inh 4.
Screening CSc1ccc(C2C(C(=O)c3ccco3)=C(O)C(=O)N2c2nnc(SC)s2)cc1 (centres undefined) returned SENP8 block-1 43, SENP6 inh 75*, Platelet DG rel -6, SENP8 block-2 -75, SENP7 inh 10, SENP8 conf 17, SENP6 conf 15, SENP7 conf 0, Casp3 select 5 and Luc interf 19.
CCc1nnc(NC(=O)c2cc3ccccc3oc2=O)s1 was read as SENP8 block-1 0, SENP6 inh -10, Platelet DG rel 16, SENP8 block-2 6 and SENP7 inh 5.
`COC(=O)c1ccc(-c2nc(-c3cccs3)no2)cc1` gave SENP8 block-1 87*, SENP6 inh 92*, SENP8 block-2 5, SENP7 inh 98*, SENP8 conf 78*, SENP6 conf 88*, SENP7 conf 89*, Casp3 select 88* and Luc interf 38.
Screening CN(CCc1ccccc1)C(=O)c1cccc(NC(=O)Cc2cccc(NC(=O)C3CCN(C(=O)C4CCC4)CC3)c2)c1 returned SENP8 block-2 14.
Screening COc1ccc(C(=O)/C=C/Nc2cccc(C)n2)cc1OC returned SENP8 block-1 22, SENP6 inh 34, Platelet DG rel 2, SENP8 block-2 -138 and SENP7 inh 25.
For COc1cc(Nc2ccc(C)cc2)c([N+](=O)[O-])nc1[N+](=O)[O-] the results were SENP8 block-1 7, SENP6 inh -13, Platelet DG rel -10, SENP8 block-2 32 and SENP7 inh 9.
`CC(=O)Nc1ccc(N2CCN(C(=O)c3cccs3)CC2)cc1` gave SENP8 block-1 2, SENP6 inh 9, Platelet DG rel -1, SENP8 block-2 25 and SENP7 inh -7.
O=C(Nc1cc(S(=O)(=O)N2CCCCCC2)ccc1OCC(F)(F)F)c1cnccn1 was read as SENP8 block-1 -10, SENP6 inh -8, SENP8 block-2 14 and SENP7 inh -9.
O=C(Nc1ccccc1)Nc1ccc2ocnc2c1 was read as SENP8 block-1 58*, SENP6 inh 31, Platelet DG rel 22, SENP8 block-2 -12, SENP7 inh 76*, SENP8 conf 4, SENP6 conf 64*, SENP7 conf 88*, Casp3 select 84* and Luc interf 45.
For CN1C(=O)/C(=C2\SC(N3CCCCCC3)=NC2=O)c2ccccc21 the results were SENP8 block-1 -23, SENP6 inh -12, Platelet DG rel 2, SENP8 block-2 13 and SENP7 inh -3.
Cc1ccc(C(=O)Nc2ccc3ccccc3c2)cc1 was read as SENP8 block-1 87*, SENP6 inh 91*, Platelet DG rel 19, SENP8 block-2 8, SENP7 inh 97*, SENP8 conf 13, SENP6 conf 51*, SENP7 conf 101*, Casp3 select 89* and Luc interf 35.
CCc1sc(NC(=O)c2cc3ccccc3oc2=O)nc1-c1cccs1 was read as SENP8 block-1 -1, SENP6 inh -3, Platelet DG rel -8, SENP8 block-2 0 and SENP7 inh -3.
Screening O=C(Nc1cccnc1)c1ccc(-c2ccccc2)cc1 returned SENP8 block-1 66*, SENP6 inh 33, Platelet DG rel 10, SENP8 block-2 18, SENP7 inh 82*, SENP8 conf 51*, SENP6 conf 70*, SENP7 conf 96*, Casp3 select 75* and Luc interf 37.
